# PubChem BioAssay (NCATS)
# Results filed as inconclusive are left out. A call without a number means that no potency is given here. Calls of active or inactive are those of the source. Unless noted, calls come from the whole dose curve; as a rule, active = well fitted curve in the direction sought with a large enough effect; inconclusive = small, poorly fitted or top-dose-only effect, or another doubt; inactive = no such curve, though single readings can be large; an effect the other way counts as inactive or inconclusive. Peptide text beside a SMILES is read from it.
# Experiments:
# [1] = biological target: Cytochrome P450 3A4 (Homo sapiens) (UniProt P08684); experiment: qHTS Assay for Activators of Cytochrome P450 3A4 (AID 885); conditions: recombinant CYP3A4, Luciferin-PPXE luminescence, 60 min; series mostly up to 57.1 µM; note: nearly all actives have a fitted effect of over 65% in size
# Cytochrome P450 3A4 (Homo sapiens), sequence (P08684 whole entry, looked up): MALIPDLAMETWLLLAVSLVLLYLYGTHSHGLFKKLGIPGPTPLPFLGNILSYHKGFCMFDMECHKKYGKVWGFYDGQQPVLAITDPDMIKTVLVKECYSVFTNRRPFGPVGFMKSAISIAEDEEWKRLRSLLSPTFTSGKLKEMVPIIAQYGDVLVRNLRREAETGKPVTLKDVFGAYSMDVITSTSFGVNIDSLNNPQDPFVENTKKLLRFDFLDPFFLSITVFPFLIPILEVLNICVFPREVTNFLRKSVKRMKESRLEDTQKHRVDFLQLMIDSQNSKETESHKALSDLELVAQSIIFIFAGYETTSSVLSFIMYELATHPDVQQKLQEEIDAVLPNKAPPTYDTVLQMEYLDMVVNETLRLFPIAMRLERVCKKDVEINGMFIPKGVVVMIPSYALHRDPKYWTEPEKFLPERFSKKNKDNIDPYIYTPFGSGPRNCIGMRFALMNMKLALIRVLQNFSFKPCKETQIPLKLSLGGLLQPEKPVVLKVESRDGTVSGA
# In short: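 Quantitative HTS format: compounds preincubated with 20nM human CYP3A4 and Luciferin-PPXE substrate at KM, reaction started by NADPH regeneration, stopped after 60 min, luciferase luminescence read 20 min later.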
# [2] = biological target: Androgen receptor (Homo sapiens) (UniProt P10275); experiment: qHTS assay for small molecule agonists of androgen receptor signaling (AID 588515; active = well fitted curve in the direction sought with a large enough effect in the signal ratio, with a control signal flat; the % refers to the signal ratio); conditions: AR-UAS-bla HEK293, beta-lactamase ratio, agonist 16 h; stronger effect = higher value
# In short: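 EC50 and efficacy came from Hill fits of titrations (up to 92 uM) normalized to 30 nM R1881 as 100% and DMSO as 0%. Compound exposure was 16 h at 37 C on AR-UAS-bla HEK293 cells, with a 405/460/530 nm CCF4 fluorescence read.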
# [3] = biological target: Bile acid receptor (Homo sapiens) (UniProt Q96RI1); experiment: qHTS assay for small molecule antagonists of farnesoid X receptor signaling (AID 588526; calls by dose curve); conditions: HEK293T FXR-UAS-bla, beta-lactamase ratio, antagonist mode; series mostly up to 76.7 µM
# Bile acid receptor (Homo sapiens), sequence (Q96RI1 whole entry, looked up): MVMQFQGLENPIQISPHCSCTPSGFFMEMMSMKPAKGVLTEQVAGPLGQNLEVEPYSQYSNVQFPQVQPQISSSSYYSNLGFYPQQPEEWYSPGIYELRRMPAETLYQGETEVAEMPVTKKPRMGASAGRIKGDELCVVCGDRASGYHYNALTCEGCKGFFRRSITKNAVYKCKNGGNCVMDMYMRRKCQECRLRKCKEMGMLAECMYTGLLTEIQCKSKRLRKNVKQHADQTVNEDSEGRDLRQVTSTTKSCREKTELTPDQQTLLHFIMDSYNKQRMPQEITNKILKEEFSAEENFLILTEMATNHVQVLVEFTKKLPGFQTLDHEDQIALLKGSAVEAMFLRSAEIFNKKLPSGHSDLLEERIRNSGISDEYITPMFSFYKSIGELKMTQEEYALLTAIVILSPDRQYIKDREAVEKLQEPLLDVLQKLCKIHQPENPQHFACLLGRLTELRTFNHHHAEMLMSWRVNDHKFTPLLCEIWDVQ
# In short: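 Beta-lactamase reporter antagonist mode: HEK293T FXR-UAS-bla cells, titrated compound, CDCA stimulation, 16 h 37 C, CCF4 dye 2 h RT. Data normalized to CDCA 50 uM and DMSO; Hill-fit IC50.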
# [4] = qHTS assay for small molecule antagonists of peroxisome proliferator-activated receptor delta signaling (AID 588535; active = well fitted inhibition curve with a large enough effect in the signal ratio, with a control signal flat, not every such curve was filed as active; the % refers to the signal ratio;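 for max response: cells co-treated with a PPAR-delta agonist as stimulator during compound exposure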); conditions: HEK293T PPARd-UAS-bla, beta-lactamase FRET ratio, 18 h; 460 nm channel
# In short: (§1)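 HEK293T PPAR-delta-UAS-bla cells, 4000/well, 2% charcoal/dextran FBS; 5 h 37 C; cpd titration; 18 h 37 C; CCF4 2 h RT; FI 460/530 nm; Hill fit → IC50, efficacy.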
# [5] = biological target: Peroxisome proliferator-activated receptor delta (Homo sapiens) (UniProt Q03181); experiment: as above; conditions: HEK293T PPARd-UAS-bla, beta-lactamase FRET ratio, 18 h; series mostly up to 76.7 µM
# In short: as §1
# [6] = biological target: Ubiquitin carboxyl-terminal hydrolase 1 (Homo sapiens) (UniProt O94782); experiment: Inhibitors of USP1/UAF1: Pilot qHTS (AID 504865); conditions: purified USP1/UAF1, Ub-rhodamine cleavage fluorescence; series mostly up to 114 µM;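 note: rhodamine fluorescence freed from ubiquitin-rhodamine substrate followed over time; top concentration of the series differs between compounds; nearly all actives have a fitted effect of over 35% in size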
# Ubiquitin carboxyl-terminal hydrolase 1 (Homo sapiens), sequence (O94782 whole entry, looked up): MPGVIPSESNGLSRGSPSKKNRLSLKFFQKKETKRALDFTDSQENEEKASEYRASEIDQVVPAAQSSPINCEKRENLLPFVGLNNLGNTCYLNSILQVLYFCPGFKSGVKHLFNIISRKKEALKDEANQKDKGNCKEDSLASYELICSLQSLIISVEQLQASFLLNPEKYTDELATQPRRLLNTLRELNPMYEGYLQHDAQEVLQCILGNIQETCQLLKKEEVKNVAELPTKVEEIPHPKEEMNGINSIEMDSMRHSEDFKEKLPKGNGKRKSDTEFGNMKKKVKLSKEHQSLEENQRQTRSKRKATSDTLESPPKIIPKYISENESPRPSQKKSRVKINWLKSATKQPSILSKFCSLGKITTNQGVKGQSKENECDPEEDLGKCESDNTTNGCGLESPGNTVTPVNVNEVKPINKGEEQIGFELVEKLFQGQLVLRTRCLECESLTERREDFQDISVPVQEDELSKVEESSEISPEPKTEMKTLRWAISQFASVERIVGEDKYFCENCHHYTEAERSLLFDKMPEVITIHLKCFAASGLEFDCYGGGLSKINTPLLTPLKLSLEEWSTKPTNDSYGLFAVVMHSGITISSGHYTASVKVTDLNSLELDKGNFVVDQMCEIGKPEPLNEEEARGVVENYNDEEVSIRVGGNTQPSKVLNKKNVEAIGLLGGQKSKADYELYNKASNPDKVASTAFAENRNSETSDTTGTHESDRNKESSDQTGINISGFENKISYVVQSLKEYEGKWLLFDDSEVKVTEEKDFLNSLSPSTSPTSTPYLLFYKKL
# In short: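 1nM USP1/UAF1 + cpd, 15 min RT; start w/ Ub-Rho 150nM final; kinetic FL 480/540 nm, 6 reads q60 s. Buffer 50mM HEPES pH 7.8, 0.5mM EDTA, 1mM TCEP, 0.01% Tween-20, 0.1 mg/ml BSA.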
# [7] = biological target: Guanine nucleotide-binding protein G(i) subunit alpha-1 (Homo sapiens) (UniProt P63096); experiment: qHTS Assay for Inhibitors of RGS12 GoLoco Motif Activity (Green Fluorophore) (AID 879); conditions: Galphai1/FITC-RGS12 GoLoco peptide, fluorescence polarization; series mostly up to 57.1 µM; note: potency is the fitted concentration of half-maximal effect
# Guanine nucleotide-binding protein G(i) subunit alpha-1 (Homo sapiens), sequence (P63096 whole entry, looked up): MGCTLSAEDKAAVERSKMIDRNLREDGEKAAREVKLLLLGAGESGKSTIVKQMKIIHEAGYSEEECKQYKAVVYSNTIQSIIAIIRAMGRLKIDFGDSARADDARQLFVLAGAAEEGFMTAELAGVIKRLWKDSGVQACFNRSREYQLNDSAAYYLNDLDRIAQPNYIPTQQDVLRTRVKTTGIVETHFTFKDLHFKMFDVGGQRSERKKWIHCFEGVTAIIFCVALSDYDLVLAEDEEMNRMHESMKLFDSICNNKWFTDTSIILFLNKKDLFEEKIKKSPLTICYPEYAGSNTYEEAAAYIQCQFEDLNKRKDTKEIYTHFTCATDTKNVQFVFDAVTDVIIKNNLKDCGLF
# In short: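 Fluorescence polarization assay: 50 nM Gαi1 with 10 nM FITC-labeled RGS12 GoLoco peptide in 10 mM Tris pH 7.5, 150 mM NaCl, 0.1 mM GDP, 0.05% NP40, 10 min at room temperature with compound.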
# [8] = biological target: Muscarinic acetylcholine receptor M1 (Rattus norvegicus) (UniProt P08482); experiment: qHTS Assay for Antagonists of Acetylcholine Muscarinic M1 Receptor: Kinetic Measurement of Intracellular Calcium Response (AID 943); conditions: M1-expressing cells, kinetic intracellular calcium fluorescence; series mostly up to 35.3 µM;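 note: Fluo-4 calcium signal as peak divided by basal fluorescence over 4 min; nearly all actives have a fitted effect of over 75% in size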
# Muscarinic acetylcholine receptor M1 (Rattus norvegicus), sequence (P08482 whole entry, looked up): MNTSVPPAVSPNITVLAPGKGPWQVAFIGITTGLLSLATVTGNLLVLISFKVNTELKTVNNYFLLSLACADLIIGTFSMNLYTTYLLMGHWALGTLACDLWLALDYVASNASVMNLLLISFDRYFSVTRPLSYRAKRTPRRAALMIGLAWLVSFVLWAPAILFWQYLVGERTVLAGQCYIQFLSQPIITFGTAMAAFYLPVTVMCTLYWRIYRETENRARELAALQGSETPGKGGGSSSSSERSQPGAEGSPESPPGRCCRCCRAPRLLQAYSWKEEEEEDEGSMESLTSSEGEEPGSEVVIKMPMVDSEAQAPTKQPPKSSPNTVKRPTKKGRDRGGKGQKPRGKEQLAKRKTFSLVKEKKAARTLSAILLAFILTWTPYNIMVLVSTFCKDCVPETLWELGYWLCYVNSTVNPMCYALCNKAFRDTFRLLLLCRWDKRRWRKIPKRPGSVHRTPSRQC
# In short: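 Rat M1-CHO cells, 2000/well, overnight → Fluo-4 no-wash dye with probenecid, 1 h 37C → compound 10 min, room temp → basal read 6 s → carbachol EC80 (100 nM) → 4 min kinetic read; peak/basal.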
# [9] = biological target: Alpha-galactosidase A (Homo sapiens) (UniProt P06280); experiment: Counterscreen for Glucocerebrosidase Inhibitors: qHTS Assay for Human alpha-Galactosidase at pH 4.5 (AID 992); conditions: purified enzyme, fluorogenic substrate; series mostly up to 76.9 µM
# In short: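 Read-out is 4-methylumbelliferone fluorescence (365 nm excitation, 440 nm emission) after a pH 10 NaOH/glycine stop. Reactions held 2 nM enzyme and 80 uM substrate at pH 4.5 for 20 min at room temperature.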
# [10] = biological target: Cytochrome P450 2D6 (Homo sapiens) (UniProt P10635); experiment: qHTS Assay for Inhibitors and Substrates of Cytochrome P450 2D6 (AID 891); conditions: recombinant CYP2D6, luciferin-ME EGE luminescence; series mostly up to 57.1 µM; note: nearly all actives have a fitted effect of over 60% in size; note: potency is the fitted concentration of half-maximal effect
# Cytochrome P450 2D6 (Homo sapiens), sequence (P10635 whole entry, looked up): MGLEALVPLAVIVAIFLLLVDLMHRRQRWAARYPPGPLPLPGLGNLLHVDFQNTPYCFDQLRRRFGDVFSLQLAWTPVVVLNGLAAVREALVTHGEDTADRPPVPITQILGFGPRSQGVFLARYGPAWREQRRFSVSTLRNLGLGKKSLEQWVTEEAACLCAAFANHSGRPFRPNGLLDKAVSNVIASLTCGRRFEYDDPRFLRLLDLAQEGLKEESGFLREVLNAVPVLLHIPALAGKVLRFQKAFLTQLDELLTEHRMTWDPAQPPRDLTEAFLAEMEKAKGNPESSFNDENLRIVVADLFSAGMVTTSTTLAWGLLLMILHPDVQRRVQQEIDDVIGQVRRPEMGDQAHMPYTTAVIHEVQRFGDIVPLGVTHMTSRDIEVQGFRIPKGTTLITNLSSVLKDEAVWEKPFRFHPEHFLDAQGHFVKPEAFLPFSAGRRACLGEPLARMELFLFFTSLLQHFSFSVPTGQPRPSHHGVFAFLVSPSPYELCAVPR
# In short: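 Human CYP2D6 (5 nM) with 30 uM Luciferin-ME EGE (at Km) in 100 mM KPO4, compound preincubated 10 min, then NADPH regeneration system for 60 min at room temperature. Luciferin read by luminescence; normalized to 1.43 uM quinidine.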
# [11] = biological target: Cytochrome P450 2C19 (Homo sapiens) (UniProt P33261); experiment: qHTS Assay for Inhibitors and Substrates of Cytochrome P450 2C19 (AID 899); conditions: recombinant CYP2C19, luciferin-H EGE luminescence; series mostly up to 57.1 µM; note: nearly all actives have a fitted effect of over 60% in size
# Cytochrome P450 2C19 (Homo sapiens), sequence (P33261 whole entry, looked up): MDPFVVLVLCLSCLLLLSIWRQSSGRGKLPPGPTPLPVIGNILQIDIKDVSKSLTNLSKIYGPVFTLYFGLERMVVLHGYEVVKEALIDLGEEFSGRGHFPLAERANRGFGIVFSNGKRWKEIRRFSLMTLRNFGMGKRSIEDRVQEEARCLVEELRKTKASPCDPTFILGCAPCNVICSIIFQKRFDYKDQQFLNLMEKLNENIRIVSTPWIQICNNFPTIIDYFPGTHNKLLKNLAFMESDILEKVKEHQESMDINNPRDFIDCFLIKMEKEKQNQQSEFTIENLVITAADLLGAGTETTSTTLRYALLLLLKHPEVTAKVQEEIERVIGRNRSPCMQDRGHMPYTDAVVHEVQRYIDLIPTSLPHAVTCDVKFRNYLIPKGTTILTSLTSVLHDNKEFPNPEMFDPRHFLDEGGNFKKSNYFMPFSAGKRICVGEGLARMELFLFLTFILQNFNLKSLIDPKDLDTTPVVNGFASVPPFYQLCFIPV
# In short: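 Reactions contain 5nM enzyme, 10uM Luciferin-H EGE (KM) and 50mM KPO4; compound preincubates 10 min at 37C, NADPH regeneration starts turnover for 60 min. Luminescence after detection reagent gives activity.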
# [12] = biological target: Tyrosyl-DNA phosphodiesterase 1 (Homo sapiens) (UniProt Q9NUW8); experiment: Confirmation Assay for Inhibitors of Tyrosyl-DNA Phosphodiesterase (TDP1) (AID 489007); conditions: recombinant human TDP1 enzymatic activity, dose-response; note: potency is the fitted concentration of half-maximal effect; nearly all actives have a fitted effect of over 40% in size
# Tyrosyl-DNA phosphodiesterase 1 (Homo sapiens), sequence (Q9NUW8 whole entry, looked up): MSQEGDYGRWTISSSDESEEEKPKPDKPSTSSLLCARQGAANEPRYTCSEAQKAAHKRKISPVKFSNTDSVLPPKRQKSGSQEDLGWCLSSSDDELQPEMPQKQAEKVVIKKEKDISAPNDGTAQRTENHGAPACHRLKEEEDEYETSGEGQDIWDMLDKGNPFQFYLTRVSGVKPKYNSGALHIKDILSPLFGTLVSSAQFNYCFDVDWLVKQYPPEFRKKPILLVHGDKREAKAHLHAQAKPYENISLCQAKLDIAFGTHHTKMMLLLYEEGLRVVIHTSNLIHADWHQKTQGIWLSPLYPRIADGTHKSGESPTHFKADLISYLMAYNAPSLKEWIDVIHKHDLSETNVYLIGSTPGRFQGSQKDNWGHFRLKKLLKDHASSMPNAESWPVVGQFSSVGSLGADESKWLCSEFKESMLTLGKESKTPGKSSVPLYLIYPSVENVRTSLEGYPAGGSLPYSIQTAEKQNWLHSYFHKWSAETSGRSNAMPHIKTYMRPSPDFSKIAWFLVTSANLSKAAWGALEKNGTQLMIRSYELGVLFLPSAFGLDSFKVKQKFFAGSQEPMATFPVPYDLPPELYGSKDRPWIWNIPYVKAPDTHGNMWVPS
# In short: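 Tdp1 1 nM + cpd, 15 min RT; add biotin/phosphotyrosine-FITC oligo 15 nM, 5 min RT; add AS donor/acceptor beads 10 ug/ml, 10 min RT; read AlphaScreen. No-enzyme wells = max signal.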
# [13] = Inducers of the Endoplasmic Reticulum Stress Response (ERSR) in human glioma: Validation (AID 504836); conditions: human glioma cells, ER stress response reporter; series mostly up to 38.3 µM
# In short: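 ERSR induction read as luciferase luminescence (Bright-Glo, 10 min at room temperature) in stably transfected human U87-MG glioma cells exposed to compounds for 16 h, using GRP78 as sensor.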
# [14] = S16 Schwann cell PMP22 intronic element firefly luciferase assay (AID 624032); conditions: S16 rat Schwann cells, PMP22 element FLuc, 24 h; series mostly up to 57.5 µM; note: nearly all actives have a fitted effect of over 30% in size
# In short: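 Luciferase reporter of PMP22 intronic-element expression in stably transfected S16 rat Schwann cells, read by ONE-Glo luminescence after 24 h compound exposure at 37 C. Activity scaled between DMSO (0%) and positive-control PTC124; concentration-effect curves quality-classified.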
# [15] = biological target: ATP-dependent 6-phosphofructokinase (Trypanosoma brucei brucei) (UniProt O15648); experiment: qHTS Assay to Find Inhibitors of T. brucei phosphofructokinase: hit validation (AID 492961);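 note: luminescence reports ADP formed as PFK phosphorylates fructose-6-phosphate with ATP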; conditions: T. brucei PFK, ADP-Glo luminescence; series mostly up to 51.4 µM
# ATP-dependent 6-phosphofructokinase (Trypanosoma brucei brucei), sequence (O15648 whole entry, looked up): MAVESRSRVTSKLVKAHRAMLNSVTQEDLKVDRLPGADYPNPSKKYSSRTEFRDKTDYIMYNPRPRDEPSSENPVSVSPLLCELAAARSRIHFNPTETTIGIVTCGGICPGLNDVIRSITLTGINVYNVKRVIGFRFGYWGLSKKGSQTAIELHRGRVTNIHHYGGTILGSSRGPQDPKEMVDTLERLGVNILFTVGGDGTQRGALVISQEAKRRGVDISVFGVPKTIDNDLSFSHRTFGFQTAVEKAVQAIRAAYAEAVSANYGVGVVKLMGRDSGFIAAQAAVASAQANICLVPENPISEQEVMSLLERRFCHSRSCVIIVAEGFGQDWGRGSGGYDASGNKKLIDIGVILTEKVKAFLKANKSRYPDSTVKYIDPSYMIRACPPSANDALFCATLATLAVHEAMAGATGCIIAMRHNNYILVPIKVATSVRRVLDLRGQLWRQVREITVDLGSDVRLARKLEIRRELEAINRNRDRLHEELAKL
# In short: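 Measures ADP output of PFK (1.25 nM) at 0.1 mM ATP, 0.5 mM F6P, pH 8.0 TEA buffer with 5 mM MgCl2. No-enzyme wells define full inhibition; uninhibited enzyme wells define zero.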
# [16] = qHTS profiling for inhibitors of Plasmodium falciparum proliferation (AID 504749); note: nearly all actives have a fitted effect of over 60% in size; conditions: P. falciparum in erythrocytes, SYBR Green DNA, 72 h
# In short: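 Infected RBCs, 0.3% parasitemia/2.5% Hct final; cpd 72 h, 37 C, 5% CO2; lysis buffer with saponin/triton/SYBR Green I, o/n RT dark; FI 485/535; norm. to artemisinin (0.29 uM) and DMSO.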
structure (smiles),measurement,setting,value
N#CC(Cl)Cl,Potency,[1],inactive
same,activation,[2],16.6% (inactive)
O=C(O)C1C(C(=O)O)C2(Cl)C(Cl)=C(Cl)C1(Cl)C2(Cl)Cl (centres undefined),Potency,[3],inactive
Clc1ccc(C(c2ccc(Cl)cc2)C(Cl)Cl)cc1,max response,[4],-7.51%
same,Potency,[5],inactive
Oc1cc2c(cc1O)[C@H]1c3ccccc3CN[C@H]1CC2,Potency,[6],inactive
COC[C@H]1OC(=O)c2coc3c2[C@@]1(C)C1=C(C3=O)[C@H]2CCC(=O)[C@@]2(C)C[C@H]1OC(C)=O,Potency,[7],25.1 µM (active)
same,Potency,[1],inactive
same,Potency,[8],inactive
same,outcome,[9],inactive
same,Potency,[6],inactive
COc1cc2c(cc1OC)-c1c(O)c(OC)cc3c1[C@@H](C2)N(C)CC3,Potency,[10],15.8 µM (active)
COc1cc2c(cc1OC)-c1c(OC)c(OC)c(CO)c3c1[C@H](C2)N(C)CC3,Potency,[10],inactive
same,Potency,[11],inactive
COC1=C[C@H]2[C@@H]3Cc4ccc(OC)c(O)c4[C@@]2(CCN3C)CC1=O,Potency,[11],inactive
OC[C@H]1CCCN2CCCC[C@@H]12,Potency,[10],inactive
same,Potency,[11],inactive
CC1=CC(=O)C2=C(C)C[C@H](O)[C@@H]3[C@@H](OC(=O)[C@H]3C)[C@H]12,Potency,[10],inactive
same,Potency,[11],inactive
C[C@@]12CCC[C@](C)(C(=O)O)[C@@H]1CCc1ccc(O)cc12,Potency,[10],inactive
same,Potency,[11],inactive
COc1cc2c(cc1O)CCN[C@H]2C,Potency,[11],inactive
CCc1nnc(NC(=O)CSc2ccc(-c3ccco3)nn2)s1,Potency,[12],15.8 µM (active)
COc1ccccc1CNCCCCCCNCCCCCCCCNCCCCCCNCc1ccccc1OC,outcome,[13],inactive
O=c1[nH]c(=O)n([C@H]2C[C@H](O)[C@@H](CO)O2)cc1/C=C/Br,Potency,[14],inactive
CC1(C)C(=O)N(CCN2CCC(C(=O)c3ccc(F)cc3)CC2)c2ccccc21,outcome,[13],inactive
O=c1c2ccccc2nc(/C=C/c2cccnc2)n1Cc1ccccc1,Potency,[12],14.1 µM (active)
O=C1NC(=O)N(c2ccc3c(c2)OCO3)C(=O)/C1=C\c1ccc(-c2ccccc2C(=O)O)o1,Potency,[12],3.16 µM (active)
CCOC(=O)C1CCN(/C=C2/C(=O)NC(=O)N(Cc3ccco3)C2=O)CC1,Potency,[12],44.7 µM (active)
O=C1C(SCCO)=C(SCCO)C(=O)c2ccccc21,outcome,[13],inactive
O=C1NC(=S)NC(=O)C1=Cc1ccc2c(c1)CCN2CCCCl,Potency,[12],2.51 µM (active)
CC(C)C(NC(=O)C(CC(=O)O)NC(=O)C(CCCCN)NC(=O)C(N)CCCN=C(N)N)C(=O)NC(Cc1ccc(O)cc1)C(=O)O (centres undefined) (H-RKDVY-OH; configuration not given here),outcome,[15],inactive
CC1(C)S[C@@H]2[C@H](N)C(=O)N2C1C(=O)O (some centres undefined),outcome,[15],inactive
same,Potency,[6],inactive
same,Potency,[14],inactive
same,"activity, negative = inhibition","[16]; at 12.8 µM (top of the series), parasite line A",15.1% (inactive)
same,"activity, negative = inhibition","[16]; at 12.8 µM (top of the series), parasite line B",13.6% (inactive)
[S]=[Sb][S][Sb]=[S],outcome,[15],inactive
same,Potency,[6],inactive
same,Potency,[14],inactive
same,"activity, negative = inhibition","[16]; at 28.7 µM (top of the series), parasite line A",8.49% (inactive)
same,"activity, negative = inhibition","[16]; at 28.7 µM (top of the series), parasite line B",1.29% (inactive)
Nc1nc(/C(=C/CC(=O)O)C(=O)NC2C(=O)N3C(C(=O)O)=CCSC23)cs1 (centres undefined),Potency,[12],12.6 µM (active)
same,Potency,[6],inactive
